Data from PubChem BioAssay (NCI).
This is part of a sample that, as a whole, favours compounds with a hit. Of some 83,000 tested, about 20% had one in any assay.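 Cells were grown in 96-well plates and exposed to the test compound at a single concentration for 48 hours; results are reported as percent growth, with values below 10 considered active.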 Values without a mark were called inactive. Calls of active or inactive are those of the source.

test system: HL-60(TB) leukemia; test: NCI-60 one-dose screen, 48 h (100 = growth as untreated, 0 = no growth, -100 = all killed); settings: 10 µM unless noted

Row | SMILES | growth
1 | CC(=O)Nc1ccc(S(=O)(=O)N/N=C\c2ccc(Cl)c(Cl)c2)cc1 | 1.93% (active)
2 | COc1ccccc1/C=C1\COc2ccc(-c3ccccc3)cc2C1=O | -47.8% (active)
3 | COc1ccc(/C=C(/C(=O)N2CCN(Cc3ccccc3)CC2)c2cc(OC)c(OC)c(OC)c2)cc1O | 22.9%
4 | Cn1c(C(=O)c2cccc3ccccc23)nc2ccccc21 | 3.94% (active)
5 | CNCCCNc1nc2ccccc2c2c(=O)c3cc(Cl)ccc3sc12 | -55.2% (active)
6 | C=C1c2nc3ccccc3n2C=C(c2ccc(Cl)cc2)N1Cc1ccccc1 | 60.1%
7 | Cc1cccc(C(=O)N(C(C)C)C(C)C)c1 | 99.1%
8 | O=C(COC(=O)[C@H](C[Se][Se]C[C@H](NC(=O)c1ccc(Br)cc1F)C(=O)OCC(=O)c1ccc(F)cc1)NC(=O)c1ccc(Br)cc1F)c1ccc(F)cc1 | -45.3% (active)
9 | CC1(C)CC[C@]2(C(=O)N3CCOCC3)CC[C@]3(C)C(=CC[C@@H]4[C@@]5(C)C/C(=C/c6ccncc6)C(=O)C(C)(C)[C@@H]5CC[C@]43C)[C@@H]2C1 | -37.6% (active)
10 | O=C(c1ccccc1)C1(Br)CCCCC1 | 106%
11 | O=C(Nc1c(Cl)cccc1Cl)Oc1cccc2cccnc12 | -5.41% [100 µM] (active)
12 | Nc1nc(N)c2c(n1)NC(c1cccc(Nc3ccnc4cc(C(F)(F)F)ccc34)c1)CC(c1ccc(F)cc1)=N2 (centres undefined) | 17.8%
13 | c1ccc(-c2nc(Nc3ccc(-c4nc5ccccc5[nH]4)cc3)nc(N3CCOCC3)n2)cc1 | -32.7% (active)
14 | N#CC1C(C#N)C(C(=O)c2ccc(Br)cc2)N2c3ccccc3C=CC12 (centres undefined) | 94.3%
15 | CCCCCCCCN(CCCCCCCC)CCCCCCNc1cc(OC)cc2cccnc12 | 83.6%
16 | CCCC(=O)OCC1OC(n2cnc3c(=S)nc[nH]c32)C(OC(=O)CCC)C1OC(=O)CCC (centres undefined) | 32.1%
17 | O=C(c1ccc(Cl)cc1)c1no[n+]([O-])c1C(=O)c1ccc(Cl)cc1 | -27.9% (active)
18 | Cc1ccc(-n2c3c(c(-c4ccccc4)c2-c2ccccc2)C2=NCCN2C=N3)cc1 | 98.5%
19 | Cc1ccc(Cl)cc1N1C(=O)CC(Sc2ccccc2N)C1=O (centres undefined) | 110%
20 | CC(=O)Nc1c(C)cc(C)cc1C | 99.8%

Row | SMILES | growth
21 | COc1ccc(C(=O)Cn2cnc3c(Nc4cc(C(=O)Nc5ccc(N6CCN(CCO)CC6)cc5)ccc4C)ncnc32)cc1 | 83.6%
22 | C=C(C)CCCC(C)CC#N (centres undefined) | 108%
23 | CNC(=O)c1cc(Oc2ccc(NC(=O)c3[nH]c(SC)nc3-c3ccc(F)cc3)cc2)ccn1 | 78.6%
24 | C[C@@H]1C(=O)N(C[C@@H](Cc2ccccc2)NC(=O)OCc2ccccc2)[C@]1(Cc1ccccc1)C(=O)OCc1ccccc1 | 13.1%
25 | CN1CCN(C(=O)[C@]23CCC(C)(C)C[C@H]2C2=CC[C@@H]4[C@@]5(C)C/C(=C/c6cccnc6)C(=O)C(C)(C)[C@@H]5CC[C@@]4(C)[C@]2(C)CC3)CC1 | -32.4% (active)
26 | O=C(O)/C=C/C(=O)Nc1cccc(Cn2nnc3cc(Cl)c(Cl)cc32)c1 | 112%
27 | Clc1ccc2c(NCCCn3cnc4c(N5CCCC5)nc(Cl)nc43)ccnc2c1 | 81.6%
28 | COc1ccc(C(=O)OC2C(OC3C(O)COC(O[C@H]4C[C@H]5[C@@H]6CC=C7C[C@@H](O)CC[C@]7(C)[C@H]6CC[C@]5(C)[C@H]4[C@H](C)C(=O)CCC(C)C)C3OC(N)=O)OCC(O)C2O)cc1 (some centres undefined) | -36.9% (active)
29 | CC(C)N1C(=O)/C(=c2\sc3n(c2=O)C2C(NN=3)N(C)C(=O)N2C)c2ccccc21 (centres undefined) | 25.8%
30 | O=C(N/N=C/C[C@@H]1[C@@H](/C=C/[C@@H](O)COc2cccc(Cl)c2)[C@H](O)C[C@@H]1O)c1ccncc1 | 87.5%
31 | COc1ccc(-c2nn(-c3cccc(Cl)c3)cc2-c2c(C#N)c(=O)n3[nH]c(-c4ccc(C)cc4)nc3c2C#N)cc1 | 61.7%
32 | C=C1C(=O)O[C@H]2[C@H]1CC/C(Cn1cc(-c3cccc(Cl)c3)nn1)=C\CC[C@@]1(C)O[C@@H]21 | -24.9% (active)
33 | CC1(C)CC[C@]2(C(=O)O)CC[C@]3(C)C(=CC[C@@H]4[C@@]5(C)C[C@@H](Cc6cn([C@@H]7O[C@H](CO)[C@@H](O)[C@H](O)[C@H]7O)nn6)[C@H](O)C(C)(C)[C@@H]5CC[C@]43C)[C@@H]2C1 | 93.4%
34 | Nc1c(Cl)cccc1[N+](=O)[O-] | 112%
35 | Brc1ccc(-c2cnc3nonc3n2)cc1 | 19.6%
36 | CC12CCC3C4(C)COC(c5ccco5)OC4CCC3(C)C1CC(C1=CCOC1=O)O2 (centres undefined) | 98.3%
37 | Cc1ccc2oc(=O)cc(-c3sc(N4CCCCC4)nc3-c3ccccc3)c2c1 | 95%
38 | Nc1nccc2c1ccn2-c1cccc(NC(=O)c2ccc(N3CCOCC3)c(C(F)(F)F)c2)c1 | -3.75% (active)
39 | Cn1cc(-c2nc3c(F)cc4[nH]ncc4c3c3c2CCCC3)c(C(F)(F)F)n1 | -11.2% (active)
